Bioassay records as filed in PubChem BioAssay.
CYP2C9 activ = human CYP2C9 activators, primary screen, biochemical, luminescence; Cytochrome P450 2C9 (Homo sapiens), P11712; recombinant CYP2C9, luciferin-H conversion; stronger effect = higher value; factor 1 = untreated enzyme, 0 = blocked; activation factor at 5 µM; hit rate 1.4% among 96,000;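 active means activation factor of 2 or more for CYP2C9 at a 5 µM dose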;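 further: 0 = sulfaphenazole-blocked wells and 1 = vehicle-only wells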
E-sel TNF inh = E-selectin induction blockers in HUVEC – imaging, immunofluorescence, high content, primary screen; HUVEC TNFa-induced E-selectin immunofluorescence; inhibition, % at 2 µM; hit rate 0.71% among 120,000; AID 1246, 2008;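 active means inhibition above the batch mean plus 3 SD, and confirmed as a hit on visual image review, cut at about 43% in these data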;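 further: 0% = TNF-stimulated DMSO wells and 100% = unstimulated control wells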
cytoskel mod = modifiers of F-actin cytoskeleton organization, primary screen, imaging, HUVEC, phalloidin staining, high-content imaging; HUVEC TNFa F-actin phalloidin imaging; inhibition, % at 2 µM; hit rate 0.18% among 91,000;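 active means inhibition above the batch mean plus 3 SD and confirmed as a hit by visual image inspection, cut at about 30% in these data, passing the limit was not always enough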
CYP2C19 inhib = blockers of cytochrome P450 2C19 activity – biochemical, luminescence, ADME assay, primary screen | CYP2C19 Supersomes, luciferin-H EGE luminescence, 30 min | AID 778, 2007 | hit rate 21% among 96,000 | inhibition, % at 5 µM;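 active means CYP2C19 inhibition above a set limit at 5 µM in the primary screen, cut at about 50% in these data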;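 further: plate controls were negative control wells for no effect and 2.5 mM tranylcypromine positive control for full effect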
Target sequence (P33261 whole entry, looked up): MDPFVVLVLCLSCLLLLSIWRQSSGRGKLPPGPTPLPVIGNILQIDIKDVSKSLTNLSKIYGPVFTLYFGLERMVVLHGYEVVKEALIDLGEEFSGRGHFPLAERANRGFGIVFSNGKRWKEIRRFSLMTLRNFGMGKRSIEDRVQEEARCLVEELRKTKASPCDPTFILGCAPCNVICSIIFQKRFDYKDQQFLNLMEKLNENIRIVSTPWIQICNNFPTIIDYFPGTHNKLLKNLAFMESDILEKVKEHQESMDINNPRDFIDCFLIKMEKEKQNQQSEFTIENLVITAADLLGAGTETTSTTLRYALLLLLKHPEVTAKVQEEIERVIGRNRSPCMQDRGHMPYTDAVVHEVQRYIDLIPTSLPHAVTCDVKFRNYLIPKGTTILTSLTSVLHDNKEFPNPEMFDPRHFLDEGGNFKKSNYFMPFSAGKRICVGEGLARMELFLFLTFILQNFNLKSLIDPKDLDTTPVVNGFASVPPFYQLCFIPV
CYP2C9 inh = blockers of cytochrome P450 2C9 activity – biochemical, luminescence, ADME assay, primary screen; P11712; CYP2C9 Supersomes, luciferin-H conversion; inhibition, % at 5 µM; hit rate 20% among 96,000;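 active means blocking of liver enzyme CYP2C9 beyond about 50% at 5 µM, limit read from the data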
CYP2C19 activ = human CYP2C19 activators, primary screen, biochemical, luminescence | Cytochrome P450 2C19 (Homo sapiens), P33261 | activation factor at 5 µM | recombinant CYP2C19, luciferin-H EGE luminescence; stronger effect = higher value; 0 = fully inhibited enzyme, 1 = untreated enzyme | 96,000 tested, under 10 active;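 active means activation factor of at least 2 at 5 µM in the primary screen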;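 further: 0 = wells with 2.5 mM tranylcypromine and 1 = vehicle-only wells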
* marks the source's active call; other numbers are inactive results; · = not tested or not shown. In the library only some 22% were active in any assay of this set; here they are far more common.

SMILES	CYP2C9 activ	E-sel TNF inh	cytoskel mod	CYP2C19 inhib	CYP2C9 inh	CYP2C19 activ
Nc1nc(SCC(=O)Nc2ccccc2Oc2ccccc2)n[nH]1	·	20	·	·	·	·
CSc1nc(=O)n(-c2ccccc2)c(C)c1C(C)=O	1	-3	-32	-3	4	1
CCn1c(-c2cc3ccccc3cc2O)n[nH]c1=S	0.7	9	·	52*	26	0.5
COc1ccc(-c2c(C)n([O-])c(C)c(C)[n+]2=O)cc1	1	-95	-2	-4	-4	1
CCOC(=O)COc1ccc(C(=O)NC2CCCCC2)cc1	3*	-13	9	22	-202	0.8
Nc1nc2n(c1C(=O)c1ccccc1)CCC2	1.2	-20	4	12	-16	0.9
O=C(CSc1ccccc1Cl)N1CCC(c2nc3ccccc3s2)CC1	0.5	12	-6	39	46	0.6
COc1ccc(NC(=O)N2CCc3ccccc32)cc1	0.8	6	3	58*	22	0.4
Cc1ccc2[nH]c(=O)c(CN(CC3CCCO3)S(=O)(=O)c3cccc4nsnc34)cc2c1 (stereo not drawn)	0.1	16	13	79*	91*	0.2
CCCCCCCCC/C(=N\O)c1ccccn1	0.7	-16	2	24	28	0.8
O=C(CSc1nnc(CNC(=O)c2c(F)cccc2Cl)o1)NCc1ccc2c(c1)OCO2	0.9	10	-2	-6	5	1.1
COc1ccc(C2C(C(=O)NCc3cccnc3)c3ccccc3C(=O)N2C)cc1OC (stereo not drawn)	0.3	·	-2	-14	70*	1.1
Cn1nnnc1SCc1cccc(CSc2nnnn2C)n1	1	1	-18	98*	-2	0
CCOc1ccc(OCC)c(S(=O)(=O)N2CCC(C)CC2)c1	0.7	13	-7	60*	34	0.4
COc1ccc2c(c1)OC(O)(C(F)F)CC2=O (stereo not drawn)	1	-12	40	19	-1	0.8
Cc1ccc(Nc2nc(CSc3nnnn3C)cs2)cc1	2.8*	15	23	70*	-177	0.3
Clc1ccc(COc2ccccc2CNCc2cccnc2)cc1	0	10	-4	97*	95*	0
CCOCCCNC(=O)C1CCN(S(=O)(=O)N2CCCCC2)CC1	0.9	·	0	0	8	1
Cc1cc(=O)oc(C)c1C(=O)NCCNC(=O)c1c(C)cc(=O)oc1C	1.2	-24	-4	-16	-16	1.2
CCCCCCCC(=O)Nc1ccc(C(=O)N/N=C/c2cccc([N+](=O)[O-])c2)cc1	0.9	-43	26	-5	12	1
CN(CC(=O)NC1CCCCCCC1)S(=O)(=O)c1cccc2cccnc12	1.1	·	10	75*	-10	0.2
CCOC(=O)c1sc(NC(NC(=O)c2ccco2)(C(=O)OC)C(F)(F)F)nc1C (stereo not drawn)	0.4	-10	3	7	56*	0.9
CC(C)CCSc1nnc(Cn2c(=O)sc3ccccc32)n1C	·	-25	·	·	·	·
Cc1nc(Sc2nnnn2-c2ccccc2)c(C#N)c(C)c1C	0.9	10	0	59*	11	0.4
COc1ccc(NC(=O)c2noc3c2CCC3)cc1	0.7	18	·	62*	27	0.4
SMILES	CYP2C9 activ	E-sel TNF inh	cytoskel mod	CYP2C19 inhib	CYP2C9 inh	CYP2C19 activ
CCCCN1C(=O)Cc2c1nc(N)c1c(N)nc(N(CCC)CCC)c(C#N)c21	0.6	·	27	-1	42	1
c1ccc(Cn2nnnc2CN2CCOCC2)cc1	1.1	4	7	12	-6	0.9
Cc1csc(NC(=O)CCc2c(C)nc3cc(-c4cccc(F)c4)nn3c2C)n1	·	-24	·	·	·	·
CC(=O)Nc1ccc(C(=O)CSc2ncn(-c3ccccc3)n2)cc1	0.3	-8	-9	67*	75*	0.3
CCCOc1cc(CC(=O)NCc2ccco2)ccc1OC	0.4	-22	-12	71*	63*	0.3
CCOCCCNc1ncc2c(n1)CC(c1ccc(C)cc1)CC2=O (stereo not drawn)	0.4	·	-28	41	59*	0.6
O=C(COc1cccc(Oc2ccccc2)c1)Nc1ncccn1	0.9	-2	2	38	11	0.6
COc1ccc(C(=O)CSc2nnc(CNc3ccc(C)cc3C)n2Cc2ccco2)cc1	0.4	-45	13	88*	57*	0.1
CCC(C)c1ccc(OCCn2ccnc2)cc1 (stereo not drawn)	·	0	·	·	·	·
